In the library only some 3.6% were active in any assay of this set; here they are far more common.
Myeloid diff 2 – promotes myeloid progenitor differentiation; ER-HoxA9 myeloid progenitors, lysozyme-GFP differentiation, flow cytometry; calls only at 10 µM; 360,000 compounds, 1% hits; AID 624256;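 active means normalized GFP-positive differentiation at or above the plate's own cutoff, the solvent-only control mean plus 3 SD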;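 further: cells exposed to compound for four days before flow analysis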
NadD block – inhibitors of Staphylococcus aureus NadD. 360,000 compounds, 0.78% hits. inhibition, % at 20 µM. purified NadD enzyme, colorimetric absorbance read-out; in the data active means inhibition above about 26%
FAS-TE inh – FAS thioesterase (human) inhibition; P49327; recombinant FAS-TE, OMFH fluorogenic substrate, fluorescence endpoint; inhibition, % at 15 µM; 360,000 compounds, 0.67% hits;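 active means compounds whose normalised, plate-corrected inhibition of enzyme fluorescence in the single-dose primary screen is 50% or more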;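 further: 0% = DMSO with enzyme and 100% = substrate without enzyme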
Target sequence (P49327 whole entry, looked up): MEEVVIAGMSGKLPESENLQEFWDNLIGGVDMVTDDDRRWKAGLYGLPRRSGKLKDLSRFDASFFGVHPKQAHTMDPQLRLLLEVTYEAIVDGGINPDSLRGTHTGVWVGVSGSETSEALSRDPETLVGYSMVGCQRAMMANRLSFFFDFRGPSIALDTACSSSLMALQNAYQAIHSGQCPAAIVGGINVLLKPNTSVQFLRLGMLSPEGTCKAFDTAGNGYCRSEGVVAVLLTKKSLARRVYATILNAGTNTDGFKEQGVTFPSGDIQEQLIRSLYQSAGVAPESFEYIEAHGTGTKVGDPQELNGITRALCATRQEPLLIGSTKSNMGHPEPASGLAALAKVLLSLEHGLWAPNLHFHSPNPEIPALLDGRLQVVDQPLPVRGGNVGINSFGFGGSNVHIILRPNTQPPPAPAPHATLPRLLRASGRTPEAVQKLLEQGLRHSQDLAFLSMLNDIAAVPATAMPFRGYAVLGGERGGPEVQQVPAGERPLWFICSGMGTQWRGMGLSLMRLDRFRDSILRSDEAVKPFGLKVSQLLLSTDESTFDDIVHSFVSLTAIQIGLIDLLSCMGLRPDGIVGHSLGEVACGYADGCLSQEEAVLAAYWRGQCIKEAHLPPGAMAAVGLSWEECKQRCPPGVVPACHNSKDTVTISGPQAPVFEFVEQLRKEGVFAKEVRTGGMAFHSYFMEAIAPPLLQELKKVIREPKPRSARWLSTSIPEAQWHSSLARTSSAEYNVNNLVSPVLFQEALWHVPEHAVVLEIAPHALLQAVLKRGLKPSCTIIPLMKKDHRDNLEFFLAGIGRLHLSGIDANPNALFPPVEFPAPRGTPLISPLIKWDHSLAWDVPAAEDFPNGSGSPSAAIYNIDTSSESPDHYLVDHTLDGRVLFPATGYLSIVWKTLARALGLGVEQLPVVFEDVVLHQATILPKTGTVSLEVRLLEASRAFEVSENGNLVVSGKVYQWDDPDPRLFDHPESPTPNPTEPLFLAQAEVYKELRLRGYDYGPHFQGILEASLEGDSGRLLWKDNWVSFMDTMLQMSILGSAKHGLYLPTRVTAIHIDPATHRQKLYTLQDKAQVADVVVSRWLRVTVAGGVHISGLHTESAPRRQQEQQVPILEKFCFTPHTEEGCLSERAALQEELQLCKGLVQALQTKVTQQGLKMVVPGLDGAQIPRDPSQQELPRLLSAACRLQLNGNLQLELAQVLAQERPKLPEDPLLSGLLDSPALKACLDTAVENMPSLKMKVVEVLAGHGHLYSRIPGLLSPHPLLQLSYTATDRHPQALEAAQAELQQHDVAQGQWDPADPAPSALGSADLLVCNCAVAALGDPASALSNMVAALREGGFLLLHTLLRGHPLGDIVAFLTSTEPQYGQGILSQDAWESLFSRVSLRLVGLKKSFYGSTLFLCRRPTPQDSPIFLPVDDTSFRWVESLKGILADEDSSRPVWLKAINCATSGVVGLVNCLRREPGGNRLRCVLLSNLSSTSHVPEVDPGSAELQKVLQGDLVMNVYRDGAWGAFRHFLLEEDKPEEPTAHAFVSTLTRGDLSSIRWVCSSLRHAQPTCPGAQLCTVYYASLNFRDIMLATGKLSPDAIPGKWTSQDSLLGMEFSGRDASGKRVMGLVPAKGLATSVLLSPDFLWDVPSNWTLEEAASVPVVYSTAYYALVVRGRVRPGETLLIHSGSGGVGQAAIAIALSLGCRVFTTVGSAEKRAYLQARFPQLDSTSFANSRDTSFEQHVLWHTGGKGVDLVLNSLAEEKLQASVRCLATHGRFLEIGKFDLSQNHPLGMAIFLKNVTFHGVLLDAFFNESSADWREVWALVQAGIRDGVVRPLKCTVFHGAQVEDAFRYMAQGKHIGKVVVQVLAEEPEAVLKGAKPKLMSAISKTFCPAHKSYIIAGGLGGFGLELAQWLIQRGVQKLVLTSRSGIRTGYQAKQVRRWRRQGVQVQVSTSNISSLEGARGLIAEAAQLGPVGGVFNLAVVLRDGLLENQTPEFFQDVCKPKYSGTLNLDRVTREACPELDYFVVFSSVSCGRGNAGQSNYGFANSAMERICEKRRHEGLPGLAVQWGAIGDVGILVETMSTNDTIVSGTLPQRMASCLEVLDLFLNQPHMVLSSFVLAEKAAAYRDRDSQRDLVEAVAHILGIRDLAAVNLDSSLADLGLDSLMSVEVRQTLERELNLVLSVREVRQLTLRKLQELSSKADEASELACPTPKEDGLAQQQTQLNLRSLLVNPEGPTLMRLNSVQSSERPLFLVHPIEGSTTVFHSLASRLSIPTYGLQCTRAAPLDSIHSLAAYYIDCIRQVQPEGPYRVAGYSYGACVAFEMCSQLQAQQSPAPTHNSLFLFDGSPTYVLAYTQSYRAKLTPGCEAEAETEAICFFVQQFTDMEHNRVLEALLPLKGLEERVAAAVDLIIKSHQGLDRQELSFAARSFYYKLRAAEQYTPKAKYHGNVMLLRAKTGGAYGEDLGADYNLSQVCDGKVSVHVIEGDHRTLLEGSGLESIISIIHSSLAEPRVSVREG
CRFR2-BP antag – blocks CRF-induced signaling of the CRF-BP/CRF-R2 complex; 350,000 compounds, 0.59% hits; HEK293 CRF-R2/CRF-BP, CRF-induced calcium fluorescence; AID 588475; inhibition, % at 11.8 µM;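 active means inhibition of the ligand-induced calcium signal above about 50% at the single tested concentration, limit read from the data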
NRP1-CendR mod – NRP-1/CendR interaction modulation; O14786; FAM-RPARPAR peptide binding to NRP-1, fluorescence polarization; inhibition, % at 25 µM; 360,000 compounds, 0.85% hits;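 active means inhibition or corrected inhibition above about 18%, plus a signal ratio from 0.5 to 1.5, limit read from the data, passing the limit was not always enough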
FAS-TE conf – FAS thioesterase (human) inhibition, confirmation. recombinant FAS-TE, OMFH fluorogenic substrate, fluorescence. 2,300 compounds, 45% hits. inhibition, % at 15 µM. AID 624325. shares compounds with FAS-TE inh;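 active means compounds inhibiting the enzyme by at least 50% at 15 µM in any one of the replicates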;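 further: 0% = enzyme with DMSO only and 100% = wells lacking enzyme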
Active calls of the source: *; i = inactive; ? = inconclusive; nt = not tested or not shown.

SMILES	Myeloid diff 2	NadD block	FAS-TE inh	CRFR2-BP antag	NRP1-CendR mod	FAS-TE conf
Cc1ccc(NC2CCCN(C(=O)CCCN3CCCCC3=O)C2)cc1C (stereo not given)	i	3.1	-4.0	5.0	13.0	nt
CCSc1nc2ccccc2n1Cc1cccc([N+](=O)[O-])c1	i	-3.9	58.7*	18.7	22.6*	19.7
O=C1c2ccccc2C(=O)N1OS(=O)(=O)c1ccc(F)cc1	i	-0.3	70.7*	18.9	-0.6	50.4*
Cc1ccc2c(C)nc(/N=C(\N)NC(=O)N3c4ccccc4Sc4ccccc43)nc2c1	i	26.4	63.6*	21.3	-4.1	3.9
O=C(Cn1nc2ccccc2n1)N/N=C/c1cc([N+](=O)[O-])ccc1O	i	-1.7	57.4*	8.3	-12.6	75.3*
CCCOc1ccc(/C=N/NC(=O)CN2CCCCC2)cc1	i	3.4	-1.9	-2.4	11.1	nt
COc1ccccc1CNS(=O)(=O)CCNC(=O)c1ccccc1	i	-2.9	-6.3	-26.3	-3.3	nt
CCOC1=C2[C@@H](CN(S(=O)(=O)c3ccc(C)cc3)[C@H]2c2ccccc2)[C@H]2C(=O)N(c3ccccc3)C(=O)[C@H]2C1	i	3.9	28.3	nt	-5.5	nt
O=C(O)c1ccc(Nc2nc(-c3ccc([N+](=O)[O-])cc3)nc3ccccc23)cc1	nt	9.1	54.9*	16.5	-24.5	7.2
O=C(CC[C@H]1O[C@@H](n2cnc3c(NC(=O)c4ccccc4)ncnc32)[C@H](O)[C@@H]1O)NCc1ccc(OC(F)(F)F)cc1	i	-0.3	-5.9	nt	0.5	nt
C=CCN1c2ccccc2[C@]23C[C@@H](C(=O)OC)N(C(=O)NCCC)C2=NC(C(=O)OC)=C(C(=O)OC)[C@H]13	i	3.9	78.8*	7.2	-9.2	30.8
Cc1nc2scc(-c3ccccc3)c2c(=O)o1	i	-2.7	50.6*	9.4	-6.6	73.1*
O=C(CCC(=O)Nc1ccc(F)cc1)N/N=C/c1cc([N+](=O)[O-])ccc1O	i	-1.8	55.7*	5.3	1.1	65.4*
CCOC1=C2[C@@H](CN(S(=O)(=O)c3ccc(C)cc3)[C@H]2c2ccccc2)[C@H]2C(=O)N(Cc3ccccc3)C(=O)[C@H]2C1	i	11.7	76.1*	nt	0.9	19.0
CCc1nc2c(OCc3ccc(F)c(F)c3)cccn2c1N(C)C(=O)c1ccc(C)cc1	i	8.8	26.0	nt	-8.6	nt
O=c1oc(-c2ccccc2F)nc2scc(-c3ccccc3)c12	i	-9.8	85.6*	-3.4	-3.5	36.5*
COc1cccc(NC(=O)CN(C)C(=O)CCNC(=O)c2ccc(Br)cc2)c1	i	-6.2	-2.8	-5.1	5.1	nt
COc1cc(CN(C)c2ccc(S(=O)(=O)N3CCCC3)cn2)ccc1OC(F)F	i	4.3	68.3*	1.9	-0.3	21.6
CC[C@@]1(c2ccccc2OC)C(=O)N(C(=O)OC)N1C(=O)OC	i	-7.2	-6.4	6.7	15.1	nt
CCOC1=C2[C@@H](CN(S(=O)(=O)c3ccc(C)cc3)[C@H]2c2ccccc2F)[C@H]2C(=O)N(C3CCCCC3)C(=O)[C@H]2C1	i	4.1	71.9*	nt	23.0	23.1
O=C(CNC(=O)c1ccc(Br)o1)NNC(=O)COc1ccccc1Cl	i	-4.2	-6.7	0.7	21.9	nt
Cc1ccc(CS(=O)(=O)c2ncc(Cl)c(C(=O)Nc3ccc(OC(F)F)cc3)n2)cc1	?	-15.7	52.1*	54.4*	1.6	43.4
CCCCNC(=O)COC(=O)c1c2c(nc3ccccc13)/C(=C/c1cccs1)CC2	i	18.6	12.0	-24.8	-47.6	nt
COc1ccc(C2CC(c3ccc([N+](=O)[O-])cc3)=NN2C(=O)c2ccccc2)cc1OC (stereo not given)	i	7.7	20.6	-4.3	8.2	nt
CCOCCCn1c(=NC(=O)c2ccco2)c(C(=O)OCC)cc2c(=O)n3cccc(C)c3nc21	i	7.8	66.7*	15.3	-5.7	2.4
COc1cccc(CNC(=S)NC2CC2)c1	i	-5.7	-3.7	1.7	-2.1	nt
Cc1cc(C)c(C)c(S(=O)(=O)ON2C(=O)c3ccccc3C2=O)c1C	i	-0.6	90.4*	-5.0	-8.9	94.9*
CCCCCc1cc(=O)oc2c(C(CCN3CCCC(C)C3)c3ccc4c(c3)OCO4)c(OC)cc(OC)c12 (stereo not given)	i	7.4	9.4	-10.9	0.3	nt
C[C@H](NC(=O)c1ncn2c1C(=O)NC[C@@H]2C)C(=O)OC(C)(C)C	i	9.6	-5.2	-0.5	-1.6	nt

Screening results as filed in PubChem BioAssay.
